# Tested on: Plasmodium falciparum
# Experiment: GSK_TCMDC: Inhibition of Plasmodium falciparum 3D7 in whole red blood cells, using parasite LDH activity as an index of growth. Test compounds present at 2uM
# Format: functional
row,Structure (SMILES),Inhibition [%]
1,CNC(=O)C1Cc2c([nH]c3c(C)cccc23)C2(N1)C(=O)Nc1ccc(OC(F)(F)F)cc12 (stereo not given),100
2,CC(C)Oc1ccc(N2CCN(CCCCNC(=O)c3ccc(NC(=O)c4ccc(Cl)cc4)cc3)CC2)c(OC(C)C)c1,100
3,COc1cccc(Nc2nc(C)cc(NCc3ccc(-c4c(C)noc4C)cc3)n2)c1,98
4,O=C1OC(c2ccccc2)(c2ccccc2)CN1C1CCN(Cc2ccc(O)c(Cl)c2)C1 (stereo not given),100
5,Cc1[nH]c(C)c(-c2ccc(OCc3ccccc3C(F)(F)F)nc2)c(=O)c1Br,98
6,Cc1c(-c2cccc(NC(=O)C(C)(C)Oc3ccc(Cl)cc3)c2)nc2ncccn12,98
7,CCCNC(=O)C1Cc2cc(OC)c(OC)cc2C2(N1)C(=O)N(Cc1cccc(OC)c1)c1ccccc12 (stereo not given),91
8,CCc1ccccc1-c1csc(C(=O)NCC2CCN(Cc3ccc(C(C)(C)C)cc3)C2)c1.O=C(O)C(F)(F)F (stereo not given),90
9,CCCNc1ccc2nccc(CCN3CCC(NCc4ccc5c(c4)NC(=O)CS5)CC3)c2n1.Cl,94
10,Oc1c(C(Nc2ccccn2)c2ccc(Cl)cc2Cl)ccc2cccnc12 (stereo not given),88
11,FC(F)(F)c1cccnc1N1CCC(Nc2nc3cc(Cl)ccc3[nH]2)CC1,93
12,Cc1cc(N(C)C2CCN(C)C2)nc(Nc2ccccc2Cl)n1 (stereo not given),100
13,CSc1nc2cc3c(cc2n1C(=O)c1ccc(C)cc1)OCCO3,99
14,Cc1cc(N[C@@H](Cc2ccccc2)C(=O)NCCc2ccccc2)nc(NCC2CCCCC2)n1.O=C(O)C(F)(F)F,100
15,COc1ccc2ncc(C#N)c(CCN3CCC(NCc4ccc5c(c4)NC(=O)CO5)CC3)c2c1.Cl,99
16,N=C(N)Nc1nc(-c2cccc(NC(=O)NCc3cccc4ccccc34)c2)cs1,100
17,CCc1ccc(CN(Cc2ccc(C)cc2)Cc2ccc(NC(C)=O)cc2)cc1,89
18,Cc1c[nH]c(-c2cccc(C(=O)NC3CCC(CCN4CCc5ccc(C#N)cc5CC4)CC3)c2)n1.Cl (stereo not given),100
19,Cc1[nH]cnc1Cc1ccc2c(c1O)c1ccccc1n2C,90
20,O=C(Nc1ccccc1O)c1ccc(Oc2cccc(C(=O)Nc3ccccc3O)c2)cc1,97

row,Structure (SMILES),Inhibition [%]
1,COC1CCC(C(=O)Nc2ccc(-c3cccc(-c4nc5cccc(C)c5[nH]4)c3)cc2)CC1 (stereo not given),97
2,Cc1ccc2[nH]c3ccccc3c(=O)c2c1,93
3,Cc1cc(C2CCN(CCCCNC(=O)c3ccc(NC(=O)c4ccc(Cl)cc4)cc3)CC2)c(C)cc1OCc1nccn1C.Cl,100
4,CCN(CC)CCCC(C)Nc1ccnc2[nH]c3ccccc3c12 (stereo not given),82
5,CC(O)C1CCCCN1C(=O)c1ccc(-c2ccc(-c3nc4cc(F)ccc4[nH]3)cc2)cc1 (stereo not given),100
6,COc1ccc(CC(=O)NC(CCN2CCC3(CC2)CN(S(C)(=O)=O)c2ccccc23)c2ccc(Cl)c(Cl)c2)cc1OC (stereo not given),92
7,CN(C)CCCOc1cccc(CCNCc2cccc(Oc3ccc(Cl)cc3)c2)c1.O=C(O)C(F)(F)F,93
8,CN(C)CCOC(=O)C1(O)CCC2CC1C2(C)C.Cl (stereo not given),95
9,CCCCC1=CC2C(=O)C(C(=O)OC)=CN=C2C=C1OCc1ccccc1 (stereo not given),99
10,COc1cc2ccccc2c(CON2C(=N)N=C(N)NC2(C)C)c1OC.Cl,96
11,Cc1ccc(C2(CN3CCC(NC(=O)c4n[nH]cc4Cl)CC3)CCCCC2)cc1,97
12,CN1CCC(NCCS(=O)(=O)c2cccc(Nc3ccc(-c4cccc(F)c4)cn3)c2)CC1,99
13,CC(C)c1ccc(CN2CCCCC(NC(=O)c3cc(-c4ccccc4F)cs3)C2)cc1.O=C(O)C(F)(F)F (stereo not given),99
14,Br.COc1ccc(OCCCON2C(=N)N=C(N)NC2(C)C)cc1,97
15,COc1ccc2nccc([C@@H](O)CN3CCC(NCCOc4ccc(F)cc4Cl)CC3)c2c1.O=C(O)C(=O)O,99
16,COc1ccc(-c2nnc(Sc3ccc(C#N)c([N+](=O)[O-])c3)n2CC(C)C)cc1,97
17,COc1ccc(S(=O)(=O)NC2CCN(c3ccnc4cc(Cl)ccc34)C2)cc1.O=C(O)C(F)(F)F (stereo not given),100
18,O=c1ccc(-c2nc3cc(Cl)c(Cl)cc3n2Cc2ccc(Cl)cc2Cl)c[nH]1,88
19,COc1ccc2nc3cc(Cl)ccc3c(NCCN3CCN(C)CC3)c2c1.Cl,100
20,Cc1cc(NCCc2ccccc2)nc(NC(=N)Nc2cccc([N+](=O)[O-])c2)n1,100
